Reference: the supplement of paper PMC10849652
The full data set covers some 7,900 targets. This sample favours those with a hit. About 0.6% of all pairs of compound and target were hits.

Columns and labels:
Assay in all cases: log2 fold change, soluble protein after heating vs DMSO (PISA); higher = thermal stabilisation; K562 cells, 10 uM, 30 min; active = over 0.2 and 3.5 SD of the protein, either way, in both replicates (recomputed)
[1] = compound: COC1=CC=C(C=C1)CN2C=CC3=C2C=C(C=C3)C(=O)NO
Method in brief: (§1)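 Soluble protein was defined as the supernatant after 21,000xg for 90 min. It came from K562 cells at 2×10^6 cells/mL given 10 μM compound for 30 min, heated in aliquots for 3 min across 48°C-58°C, pooled, and extracted in PBS with 0.5% NP-40 at 4°C, and was quantified by TMTpro 16plex LC-MS/MS with equalised channel sums. Thermal stability against control samples, from duplicates, is reported as log2 fold change.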

[2] = compound: CON(C)C(=O)N1N=C(c2cc(F)ccc2F)S[C@@]1(CCCN)c1ccccc1 [filanesib]
Method in brief: as §1

[3] = compound: CO[C@H]1C[C@@H]2CC[C@@H](C)[C@@](O)(O2)C(=O)C(=O)N2CCCC[C@H]2C(=O)O[C@H]([C@H](C)C[C@@H]2CC[C@H](n3cnnn3)[C@H](OC)C2)CC(=O)[C@H](C)/C=C(\C)[C@@H](O)[C@@H](OC)C(=O)[C@H](C)C[C@H](C)/C=C/C=C/C=C/1C [zotarolimus]
Method in brief: as §1

[4] = compound: COc1cc(C(=O)O)ccc1NC(=O)[C@@H]1N[C@@H](CC(C)(C)C)[C@](C#N)(c2ccc(Cl)cc2F)[C@H]1c1cccc(Cl)c1F [idasanutlin]
Method in brief: as §1

[5] = compound: COc1cc(Nc2ncc3c(n2)-c2ccc(Cl)cc2C(c2c(F)cccc2OC)=NC3)ccc1C(=O)O [alisertib]
Method in brief: as §1

[6] = compound: COc1cc2nc(-c3cc(F)ccc3O)nc(N[C@@H]3CNC[C@H]3C(C)(C)O)c2cc1OC
Method in brief: as §1

[7] = compound: COc1cc2ncnc(Nc3ccc(F)c(Cl)c3)c2cc1OCCCN1CCOCC1 [gefitinib]
Method in brief: as §1

[8] = compound: COc1cccc2cc(-c3nc([C@H]4CC[C@H](C(=O)O)CC4)n4ncnc(N)c34)[nH]c12
Method in brief: as §1

[9] = compound: CS(=O)(=O)CCNCc1ccc(-c2ccc3ncnc(Nc4ccc(OCc5cccc(F)c5)c(Cl)c4)c3c2)o1 [lapatinib]
Method in brief: as §1

[10] = compound: CS(=O)(=O)N1CCN(Cc2cc3nc(-c4cccc5[nH]ncc45)nc(N4CCOCC4)c3s2)CC1 [pictilisib]
Method in brief: as §1

Measured: log2 fold change

MAGEC2 (UniProt Q9UBF1)
Chain of UniProt Q9UBF1 (Q9UBF1 whole entry, looked up): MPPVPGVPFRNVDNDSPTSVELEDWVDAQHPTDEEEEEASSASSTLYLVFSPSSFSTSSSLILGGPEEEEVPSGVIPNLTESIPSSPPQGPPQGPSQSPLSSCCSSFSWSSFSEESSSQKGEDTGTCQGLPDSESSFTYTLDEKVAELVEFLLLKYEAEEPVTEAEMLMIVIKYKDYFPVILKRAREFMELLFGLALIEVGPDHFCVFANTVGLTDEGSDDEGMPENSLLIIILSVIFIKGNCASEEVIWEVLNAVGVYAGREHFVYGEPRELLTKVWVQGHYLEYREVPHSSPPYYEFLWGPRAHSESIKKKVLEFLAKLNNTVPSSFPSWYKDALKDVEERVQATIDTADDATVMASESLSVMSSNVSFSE
inactive: [1] 0.018 | [2] -0.032 | [3] 0.039 | [4] -0.045 | [5] -0.044 | [6] 0.015 | [7] -0.018 | [8] -0.005 | [9] -0.004 | [10] 0.058

MARCKSL1 (UniProt P49006)
Chain of UniProt P49006 (P49006 whole entry, looked up): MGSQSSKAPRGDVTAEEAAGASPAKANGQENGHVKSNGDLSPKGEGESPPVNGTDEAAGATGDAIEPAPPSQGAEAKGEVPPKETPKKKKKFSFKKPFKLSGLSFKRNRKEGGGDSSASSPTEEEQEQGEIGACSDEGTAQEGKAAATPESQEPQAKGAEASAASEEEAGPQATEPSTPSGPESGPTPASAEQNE
inactive: [1] -0.074 | [2] 0.002 | [3] -0.033 | [4] -0.011 | [5] -0.093 | [6] 0.073 | [7] -0.027 | [8] 0.028 | [9] -0.061 | [10] 0.026

LARP4B (UniProt Q92615)
Chain of UniProt Q92615 (Q92615 whole entry, looked up): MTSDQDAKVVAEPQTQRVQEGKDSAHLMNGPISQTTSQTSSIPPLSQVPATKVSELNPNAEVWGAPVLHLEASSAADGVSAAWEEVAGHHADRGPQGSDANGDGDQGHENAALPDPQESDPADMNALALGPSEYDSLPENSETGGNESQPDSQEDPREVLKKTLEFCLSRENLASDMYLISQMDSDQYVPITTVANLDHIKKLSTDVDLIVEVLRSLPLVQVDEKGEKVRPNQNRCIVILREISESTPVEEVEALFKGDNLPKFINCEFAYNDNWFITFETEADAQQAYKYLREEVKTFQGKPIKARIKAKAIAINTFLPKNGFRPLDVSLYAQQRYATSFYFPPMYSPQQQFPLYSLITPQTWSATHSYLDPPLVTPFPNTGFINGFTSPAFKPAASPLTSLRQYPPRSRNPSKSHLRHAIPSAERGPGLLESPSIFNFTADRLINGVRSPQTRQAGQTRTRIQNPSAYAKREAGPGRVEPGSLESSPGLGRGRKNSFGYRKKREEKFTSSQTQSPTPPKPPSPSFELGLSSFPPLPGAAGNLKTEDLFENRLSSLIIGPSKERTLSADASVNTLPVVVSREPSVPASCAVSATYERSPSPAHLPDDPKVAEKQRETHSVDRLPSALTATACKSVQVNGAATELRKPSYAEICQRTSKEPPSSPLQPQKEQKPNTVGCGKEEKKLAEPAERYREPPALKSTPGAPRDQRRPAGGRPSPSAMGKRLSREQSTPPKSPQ
inactive: [1] 0.035 | [2] 0.056 | [3] 0.004 | [4] 0.053 | [5] -0.054 | [6] -0.108 | [7] 0.011 | [8] -0.06 | [9] 0.081 | [10] -0.009

KPNA4 (UniProt O00629)
inactive: [1] 0.017 | [2] -0.028 | [3] 0.015 | [4] -0.068 | [5] -0.026 | [6] -0.091 | [7] 0.041 | [8] 0.044 | [9] -0.017 | [10] -0.025

ILF3 isoform 7 (UniProt Q12906)
Chain of UniProt Q12906 (Q12906 whole entry, looked up): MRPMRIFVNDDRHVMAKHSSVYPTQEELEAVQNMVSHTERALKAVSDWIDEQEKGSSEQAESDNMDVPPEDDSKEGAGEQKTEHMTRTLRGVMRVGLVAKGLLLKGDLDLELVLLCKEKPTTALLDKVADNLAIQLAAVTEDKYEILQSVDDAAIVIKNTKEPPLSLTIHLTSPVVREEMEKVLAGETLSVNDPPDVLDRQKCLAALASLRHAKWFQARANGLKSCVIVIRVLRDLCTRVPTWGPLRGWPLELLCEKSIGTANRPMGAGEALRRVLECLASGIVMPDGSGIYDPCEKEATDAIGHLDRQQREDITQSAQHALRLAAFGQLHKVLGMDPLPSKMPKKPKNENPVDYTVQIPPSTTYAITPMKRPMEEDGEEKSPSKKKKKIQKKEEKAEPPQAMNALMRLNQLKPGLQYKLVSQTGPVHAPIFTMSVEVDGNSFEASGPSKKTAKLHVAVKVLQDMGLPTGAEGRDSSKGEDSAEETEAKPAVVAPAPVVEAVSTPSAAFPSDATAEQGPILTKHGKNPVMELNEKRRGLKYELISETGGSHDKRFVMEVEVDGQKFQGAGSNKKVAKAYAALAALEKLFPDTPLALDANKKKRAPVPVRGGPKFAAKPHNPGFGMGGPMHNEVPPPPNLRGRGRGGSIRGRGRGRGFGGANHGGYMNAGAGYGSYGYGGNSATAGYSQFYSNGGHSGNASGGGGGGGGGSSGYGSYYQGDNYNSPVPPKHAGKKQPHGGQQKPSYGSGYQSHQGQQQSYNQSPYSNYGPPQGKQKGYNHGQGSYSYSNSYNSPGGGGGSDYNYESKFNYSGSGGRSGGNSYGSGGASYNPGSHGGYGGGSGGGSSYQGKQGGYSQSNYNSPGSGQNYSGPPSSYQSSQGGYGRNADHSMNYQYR
inactive: [1] 0.022 | [2] 0.213 | [3] -0.047 | [4] 0.095 | [5] -0.061 | [6] 0.174 | [7] -0.022 | [8] -0.06 | [9] 0 | [10] 0.018

LAMP2 (UniProt P13473)
Chain of UniProt P13473 (P13473 whole entry, looked up): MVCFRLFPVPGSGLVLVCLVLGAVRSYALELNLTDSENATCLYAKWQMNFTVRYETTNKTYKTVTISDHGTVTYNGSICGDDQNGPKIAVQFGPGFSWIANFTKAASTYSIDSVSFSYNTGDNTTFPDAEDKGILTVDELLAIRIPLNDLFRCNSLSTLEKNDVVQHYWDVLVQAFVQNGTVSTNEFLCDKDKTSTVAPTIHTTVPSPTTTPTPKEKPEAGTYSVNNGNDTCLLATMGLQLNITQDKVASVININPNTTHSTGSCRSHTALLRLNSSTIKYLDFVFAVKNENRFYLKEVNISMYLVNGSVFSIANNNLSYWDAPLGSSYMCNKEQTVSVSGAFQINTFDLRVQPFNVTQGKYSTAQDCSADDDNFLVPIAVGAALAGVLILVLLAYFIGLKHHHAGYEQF
inactive: [1] -0.125 | [2] -0.058 | [3] -0.022 | [4] -0.005 | [5] -0.006 | [6] -0.012 | [7] 0.005 | [8] 0.084 | [9] -0.079 | [10] 0.046

KCTD10 (UniProt Q9H3F6)
Chain of UniProt Q9H3F6 (Q9H3F6 whole entry, looked up): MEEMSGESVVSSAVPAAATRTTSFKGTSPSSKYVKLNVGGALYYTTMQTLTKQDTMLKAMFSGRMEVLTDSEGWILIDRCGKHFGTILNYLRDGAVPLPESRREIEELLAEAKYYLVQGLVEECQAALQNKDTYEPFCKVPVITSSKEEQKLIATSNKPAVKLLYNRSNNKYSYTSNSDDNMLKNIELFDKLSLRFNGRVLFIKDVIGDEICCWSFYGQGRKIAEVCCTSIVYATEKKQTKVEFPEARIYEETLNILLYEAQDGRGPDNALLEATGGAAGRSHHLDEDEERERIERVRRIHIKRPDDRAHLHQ
inactive: [1] 0.086 | [2] 0.177 | [3] -0.095 | [4] -0.049 | [5] -0.06 | [6] 0.079 | [7] -0.03 | [8] -0.105 | [9] 0.001 | [10] -0.039

IWS1 (UniProt Q96ST2)
inactive: [1] 0.007 | [2] -0.013 | [3] -0.006 | [4] -0.105 | [5] -0.068 | [6] 0.124 | [7] -0.055 | [8] 0.055 | [9] -0.077 | [10] -0.011

KLC2 (UniProt Q9H0B6)
Chain of UniProt Q9H0B6 (Q9H0B6 whole entry, looked up): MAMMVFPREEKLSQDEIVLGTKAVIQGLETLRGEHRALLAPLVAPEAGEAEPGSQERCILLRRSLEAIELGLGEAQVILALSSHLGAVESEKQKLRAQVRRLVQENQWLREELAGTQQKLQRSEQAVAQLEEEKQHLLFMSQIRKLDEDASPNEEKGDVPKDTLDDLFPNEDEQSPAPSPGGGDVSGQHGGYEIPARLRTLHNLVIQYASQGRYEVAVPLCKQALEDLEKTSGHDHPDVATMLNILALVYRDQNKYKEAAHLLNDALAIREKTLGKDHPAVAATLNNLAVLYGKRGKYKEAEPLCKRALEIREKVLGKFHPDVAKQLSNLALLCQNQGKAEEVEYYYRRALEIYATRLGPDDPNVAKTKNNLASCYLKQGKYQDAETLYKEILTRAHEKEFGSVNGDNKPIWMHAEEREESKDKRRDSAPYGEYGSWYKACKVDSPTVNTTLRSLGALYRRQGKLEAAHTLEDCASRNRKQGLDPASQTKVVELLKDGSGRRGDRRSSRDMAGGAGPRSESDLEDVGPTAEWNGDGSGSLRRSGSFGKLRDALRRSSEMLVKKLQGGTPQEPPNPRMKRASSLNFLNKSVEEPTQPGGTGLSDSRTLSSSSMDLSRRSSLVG
inactive: [1] 0.06 | [2] -0.038 | [3] -0.028 | [4] -0.065 | [5] -0.047 | [6] -0.133 | [7] 0.017 | [8] 0 | [9] -0.005 | [10] 0.083

LTV1 (UniProt Q96GA3)
Chain of UniProt Q96GA3 (Q96GA3 whole entry, looked up): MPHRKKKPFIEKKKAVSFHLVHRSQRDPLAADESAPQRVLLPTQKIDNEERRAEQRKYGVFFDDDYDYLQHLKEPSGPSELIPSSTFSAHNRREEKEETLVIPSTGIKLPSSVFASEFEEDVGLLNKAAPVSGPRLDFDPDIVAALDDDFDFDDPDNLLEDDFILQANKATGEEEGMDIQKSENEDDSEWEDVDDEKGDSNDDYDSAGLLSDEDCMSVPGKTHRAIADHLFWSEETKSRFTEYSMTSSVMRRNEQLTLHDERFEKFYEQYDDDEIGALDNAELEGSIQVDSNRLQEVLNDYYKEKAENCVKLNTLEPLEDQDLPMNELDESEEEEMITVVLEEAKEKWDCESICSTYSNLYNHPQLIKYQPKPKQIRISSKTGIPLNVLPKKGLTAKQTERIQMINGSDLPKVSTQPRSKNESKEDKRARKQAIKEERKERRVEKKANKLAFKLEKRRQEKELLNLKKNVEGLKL
inactive: [1] -0.019 | [2] 0.17 | [3] 0.067 | [4] 0.133 | [5] -0.06 | [6] 0.022 | [7] -0.097 | [8] -0.095 | [9] 0.05 | [10] 0

MED17 (UniProt Q9NVC6)
inactive: [1] 0.004 | [2] 0.019 | [3] -0.052 | [4] 0.166 | [5] -0.08 | [6] 0.044 | [7] 0.016 | [8] -0.018 | [9] -0.063 | [10] 0.089

MARCKS (UniProt P29966)
inactive: [1] 0.108 | [2] 0.004 | [3] 0.001 | [4] 0.062 | [5] 0.006 | [6] -0.016 | [7] -0.003 | [8] 0.069 | [9] 0.019 | [10] -0.225

MAPKAPK3 (UniProt Q16644)
Chain of UniProt Q16644 (Q16644 whole entry, looked up): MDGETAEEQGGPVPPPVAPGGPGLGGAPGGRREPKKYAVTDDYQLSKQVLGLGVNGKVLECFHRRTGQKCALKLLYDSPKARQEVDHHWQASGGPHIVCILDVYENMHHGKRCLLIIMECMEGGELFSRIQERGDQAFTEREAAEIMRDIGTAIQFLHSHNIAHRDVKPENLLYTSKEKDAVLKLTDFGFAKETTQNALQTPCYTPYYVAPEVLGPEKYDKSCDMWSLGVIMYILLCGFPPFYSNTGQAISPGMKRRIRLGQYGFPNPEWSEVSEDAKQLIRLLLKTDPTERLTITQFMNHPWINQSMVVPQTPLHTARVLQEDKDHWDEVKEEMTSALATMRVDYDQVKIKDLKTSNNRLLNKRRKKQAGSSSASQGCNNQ
inactive: [1] -0.146 | [2] 0 | [3] -0.034 | [4] -0.088 | [5] 0.018 | [6] 0.037 | [7] 0.27 | [8] 0.01 | [9] -0.065 | [10] 0.039

MFGE8 (UniProt Q08431)
Chain of UniProt Q08431 (Q08431 whole entry, looked up): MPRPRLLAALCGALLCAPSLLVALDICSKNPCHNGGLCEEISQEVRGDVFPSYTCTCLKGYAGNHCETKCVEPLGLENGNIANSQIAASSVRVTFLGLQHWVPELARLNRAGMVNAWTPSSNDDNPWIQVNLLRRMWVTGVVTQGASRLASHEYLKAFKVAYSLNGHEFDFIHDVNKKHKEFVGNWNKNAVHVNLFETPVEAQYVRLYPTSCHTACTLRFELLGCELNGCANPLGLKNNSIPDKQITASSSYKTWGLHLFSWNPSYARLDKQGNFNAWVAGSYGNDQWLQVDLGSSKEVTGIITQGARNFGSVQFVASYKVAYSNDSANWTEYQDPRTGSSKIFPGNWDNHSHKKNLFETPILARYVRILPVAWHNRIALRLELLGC
inactive: [1] -0.129 | [2] 0.129 | [3] -0.03 | [4] 0.05 | [5] -0.147 | [6] 0.019 | [7] 0.069 | [8] -0.124 | [9] 0.079 | [10] 0.122

LBR (UniProt Q14739)
inactive: [1] -0.075 | [2] -0.065 | [3] -0.008 | [4] -0.196 | [5] -0.019 | [6] 0.079 | [7] 0.034 | [8] 0 | [9] -0.081 | [10] -0.191
